Results: PubChem BioAssay (NCI)
Compounds without any hit were thinned out: in the full panel of roughly 83,000, 20% have a hit.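 Testing used 96-well plates and a 48-hour single-concentration exposure. Example: -40 means 40% of the starting cells died.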 A number with no mark means an inactive call. Calls of active or inactive are those of the source. How the source made its calls: active means growth percent below 10; inactive means the rest.

Columns and labels:
Assay in all cases: NCI-60 one-dose screen, 48 h (100 = growth as untreated, 0 = no growth, -100 = all killed)
Conditions in all cases: 10 µM unless noted
DU-145 prostate = test system: DU-145 prostate
K-562 leukemia = test system: K-562 leukemia
MALME-3M melanoma = test system: MALME-3M melanoma
MDA-MB-231 breast = test system: MDA-MB-231 breast
RXF 393 renal = test system: RXF 393 renal
SF-268 CNS = test system: SF-268 CNS
SF-295 CNS = test system: SF-295 CNS
SF-539 CNS = test system: SF-539 CNS
UACC-257 melanoma = test system: UACC-257 melanoma
M14 melanoma = test system: M14 melanoma
HCT-15 colon = test system: HCT-15 colon
HT29 colon = test system: HT29 colon
SNB-75 CNS = test system: SNB-75 CNS
SNB-19 CNS = test system: SNB-19 CNS
PC-3 prostate = test system: PC-3 prostate
SK-MEL-5 melanoma = test system: SK-MEL-5 melanoma
UACC-62 melanoma = test system: UACC-62 melanoma
LOX IMVI melanoma = test system: LOX IMVI melanoma
SK-MEL-28 melanoma = test system: SK-MEL-28 melanoma
U251 CNS = test system: U251 CNS

Row | SMILES | growth (DU-145 prostate) | growth (K-562 leukemia) | growth (MALME-3M melanoma) | growth (MDA-MB-231 breast) | growth (RXF 393 renal) | growth (SF-268 CNS) | growth (SF-295 CNS) | growth (SF-539 CNS) | growth (UACC-257 melanoma) | growth (M14 melanoma) | growth (HCT-15 colon) | growth (HT29 colon) | growth (SNB-75 CNS) | growth (SNB-19 CNS) | growth (PC-3 prostate) | growth (SK-MEL-5 melanoma) | growth (UACC-62 melanoma) | growth (LOX IMVI melanoma) | growth (SK-MEL-28 melanoma) | growth (U251 CNS)
1 | COc1ccc(-n2ncc3c2ccc2cc(S(=O)(=O)c4ccccc4)c(=O)n(C)c23)cc1 | 77.7% | 113% | 88.7% | 74% | 67.9% | 69.2% | 96.5% | 63.7% | 92.9% | 92.8% | 92% | 81.2% | 49.6% | 92.7% | 86.7% | 95.9% | 87.8% | 86% | 91.2% | 
2 | CC1(C)N=C(N)N=C(N)N1c1cccc(OCCOc2cccc([N+](=O)[O-])c2)c1 | 45.1% | 17.9% | 48.2% | 65% | 73.2% | 22.9% | 68.1% | 26.1% | 48.3% | 64.1% | 89.5% | 15.4% | 51.8% | 53.9% | 17.8% | 70.5% | 39.6% | 20.1% | 56% | 
3 | O=C(O)CCN1CCN(c2cccc(Cl)c2)CC1 | 118% | 99.8% | 107% | 116% | 105% | 117% | 87.4% | 89.1% | 94.6% | 109% | 100% | 99.8% | 84% | 103% | 101% | 102% | 104% | 110% | 108% | 
4 | Fc1c[c-]c(-c2ccccn2)c(F)c1.Fc1c[c-]c(-c2ccccn2)c(F)c1.[Cl][Pt+].[Cl][Pt+].c1ccc([PH+](C[PH+](c2ccccc2)c2ccccc2)c2ccccc2)cc1 | 22.8% | 10.2% | -41.2% (active) | -15.4% (active) | 34% | 21.9% | 17.3% | 29.5% | -0.265% (active) | 22.7% | 90.8% | 7.78% (active) | 20.1% | 17.8% |  |  | 3.59% (active) | 20.5% | 16.1% | 15%
5 | O=C(CC(O)c1ccccc1)Nc1ccccn1 (stereo not drawn) | 104% | 84.1% | 94.2% | 104% | 131% | 103% | 108% | 97.6% | 94.9% | 99.7% | 101% | 103% | 85.9% | 92.1% |  |  | 98.3% | 98.4% | 103% | 102%
6 | CC(C)(C)CC(C)(C)N(CSc1ccc(Cl)cc1)CSc1ccc(Cl)cc1 | 73.8% | 34.8% | 82.1% | 0.954% (active) | 66.2% | 31.5% | 27.2% | 6.24% (active) | 63% | 48.3% | 53.3% | 57.7% | 49.6% | 67.5% | 2.25% (active) | 54.2% | 57.9% | -34.6% (active) | 76.7% | 
7 | Nc1nc(N)c(C=Nc2ccc(Br)cc2)c(Nc2ccc(Br)cc2)n1 | 107% | 92.2% | 119% | 86.1% | 78.9% | 81% | 83.5% | 101% | 83.1% | 97.2% | 88.5% | 101% | 91.3% | 99.8% |  |  | 87% | 81% | 106% | 95.1%
8 | NS(=O)(=O)c1cc(Br)c2c(c1)S(=O)(=O)NCN2 | 108% | 80.6% | 121% | 118% | 174% | 103% | 104% | 101% | 94.5% | 109% | 112% | 103% | 117% | 112% | 105% | 111% | 111% | 113% | 110% | 
9 | Cn1c2c(cc(S(=O)(=O)c3ccccc3)c1=O)CCc1c-2cnn1-c1cccc(Cl)c1 | 135% | 73.3% | 87.4% | 98.3% | 93.4% | 106% | 80.3% | 83.1% | 79.7% | 98% | 96.7% | 91.3% | 76.4% | 97% | 83.1% | 83.3% | 84.6% | 93.4% | 94.7% | 
10 | CCCCC(CCCC)(S(=O)(=O)CC)S(=O)(=O)CC | 107% | 101% | 99.8% | 119% | 98.9% | 109% | 100% | 101% | 101% | 101% | 97.7% | 105% | 98.4% | 105% | 91.6% | 98% | 106% | 102% | 115% | 
11 | Cc1nc2cc(Nc3nc(Nc4ccc(F)cc4)nc(-c4ccc(Cl)cc4)n3)ccc2n1Cc1ccccc1 | 81.4% | 33.6% | 72.5% | 66% | 68.5% | 54.9% | 90.4% | 92.6% | 68.9% | 58.3% | 64.4% | 55.8% | 65.2% | 83.4% |  | 83.4% |  | 76.6% | 92.6% | 69.7%
12 | Nc1nc(N)c(N=Nc2c(Br)cc(S(N)(=O)=O)cc2Br)c(N)n1 | 109% | 51.1% | 111% | 105% | 107% | 100% | 94.9% | 112% | 98.7% | 87.8% | 114% | 115% | 90.6% | 97.5% | 95.1% | 98.2% | 91.8% | 110% | 99.5% | 
13 | Cc1nc2cc(Nc3nc(N4CCOCC4)nc(N4CCN(C)CC4)n3)ccc2n1Cc1ccccc1 | 114% | 90.3% | 106% | 100% | 101% | 96.2% | 95.2% | 91.3% | 99.2% | 110% | 96% | 109% | 71.2% | 106% | 96.7% | 97.5% | 102% | 97.2% | 106% | 
14 | CCOc1ccc(-c2cnnn2-c2nonc2-n2cccc2)cc1 | -9.36% (active) | 5.54% (active) | 52.6% | 4.16% (active) | -30.1% (active) | 50.7% | 8.24% (active) | -19.5% (active) | 65% | 9.7% (active) | 22.6% | 1.88% (active) | 5.23% (active) | 37% | 30.4% | 24.7% | 35.6% | 33.1% |  | 
15 | COc1ccc(/C=C2\CN(Cc3cn(CCCNc4ccnc5cc(Cl)ccc45)nn3)C/C(=C\c3ccc(OC)cc3)C2=O)cc1 | 40.2% | 63.2% | 98.4% | 52.6% | 27.7% | 45.5% | 72.6% | 78.1% | 56% | 70.8% | 67.6% | 14.6% | 70.1% | 72.9% |  | 52.7% |  | 35.5% | 80.5% | 41.3%
16 | O=C1C(Br)=C(c2ccccc2)C(=O)C(Br)=C1c1ccccc1 | 105% | 76.2% | 114% | 94.6% | 102% | 102% | 97.9% | 98.6% | 96.2% | 104% | 85.7% | 110% | 78% | 93.6% | 91.5% | 98.5% | 83.1% | 97.5% | 107% | 
